The results in this text go back to the antibiotic and cytotoxicity screens of Wong et al. (2023).

Screen size: about 39,000 compounds; about 500 (1.3%) were called active. The list comes from a sample in which actives are over-represented; it also holds similar structures and randomly drawn compounds.

For the experiment, the system named is S. aureus RN4220. In words: growth inhibition call (relative growth <= 0.2). The note with it: 50 µM.
For the compound `NCC[C@H]1CC[C@@H](NC(=O)Nc2ccc(F)cc2)[C@@H](CO)O1`, the growth inhibition call is “inactive”.

Regarding `CS(=O)(=O)N1C[C@@H](O)COC[C@H]2O[C@H](CC(=O)NCc3ccccc3)CC[C@@H]21`, the growth inhibition call was “inactive”.

In the case of `Cc1c[nH]c2ccccc12`, the growth inhibition call was “inactive”.

For the compound `Cc1ccc(S(=O)(=O)Nc2ccc3c(c2)CC(=O)N([C@@H](C)CO)C[C@@H](C)[C@@H](CN(C)CC2CC2)O3)cc1`, the growth inhibition call is “inactive”.

As for `CC(C)NC(=O)N(C)C[C@H]1Oc2ccc(NC(=O)CCC(F)(F)F)cc2C(=O)N([C@H](C)CO)C[C@@H]1C`, the growth inhibition call was “inactive”.

Consider `Cc1ccc(S(=O)(=O)N(C)C[C@H]2Oc3ccc(NS(=O)(=O)c4c(C)noc4C)cc3CC(=O)N([C@H](C)CO)C[C@H]2C)cc1`, for which the growth inhibition call is “inactive”.

As to `C=c1ccc(C)cc1=C1NN=C(NC(=O)c2ccc(S(=O)(=O)N(CCOC)CCOC)cc2)O1`, the growth inhibition call is “inactive”.

Take `CN1C[C@H](C(N)=O)CC1=O`: the growth inhibition call was “inactive”.

For the compound `Oc1ccc(C=Cc2cc(O)cc(O)c2)cc1`, the growth inhibition call is “inactive”.

Consider `C[C@@H]1CN([C@@H](C)CO)S(=O)(=O)c2ccc(C#CCN(C)C)cc2O[C@H]1CN(C)Cc1cccnc1`, for which the growth inhibition call was “inactive”.

For the compound `O=C(C[C@H]1CC[C@@H](NC(=O)CN2CCOCC2)[C@H](CO)O1)NCCc1ccccc1`, the growth inhibition call is “inactive”.

Take `Cn1cnc(S(=O)(=O)N2C[C@H](O)COC[C@@H]3O[C@@H](CC(=O)NC4CCCC4)CC[C@H]32)c1`: the growth inhibition call is “inactive”.

With `C[C@H]1[C@H](NC(=O)/C(=N\OC(C)(C)C(=O)O)c2csc(N)n2)C(=O)N1S(=O)(=O)O`, the growth inhibition call is “inactive”.

As for `C[C@@H]1CCCCO[C@H](CN(C)C)[C@H](C)CN([C@H](C)CO)C(=O)c2cc(NS(=O)(=O)c3cn(C)cn3)ccc2O1`, the growth inhibition call is “inactive”.

As for `COc1ccc([C@@H](NC(=O)C2CCN(Cc3ccc(Oc4ccccc4)cc3)CC2)c2ccccn2)cc1`, the growth inhibition call was “inactive”.

Regarding `Cc1ccc(C(=O)N(CCCN)[C@@H](c2nc3cc(Cl)ccc3c(=O)n2Cc2ccccc2)C(C)C)cc1`, the growth inhibition call was “active”.

On to `COc1cc(NC(=O)c2cccc(-n3cc(NC(=O)Nc4cccc(C)c4)cn3)c2)cc(OC)c1OC`, for which the growth inhibition call is “inactive”.

For the compound `C=CC1=C(C(=O)O)N2C(=O)[C@@H](NC(=O)/C(=N\O)c3csc(N)n3)[C@H]2SC1`, the growth inhibition call is “active”.

Take `O=C1NC2=C(C(=O)OC2)[C@H](c2ccccc2)N1`: the growth inhibition call is “inactive”.

On to `C[C@H](CO)N1C[C@H](C)[C@@H](CN(C)Cc2ccc(C(=O)Nc3ccccc3N)cc2)Oc2c(NC(=O)c3nc4ccccc4s3)cccc2C1=O`, for which the growth inhibition call is “inactive”.

Regarding `C[C@H]1CN([C@@H](C)CO)C(=O)c2cccc(NS(C)(=O)=O)c2O[C@@H]1CN(C)C(=O)Nc1ccc2c(c1)OCO2`, the growth inhibition call is “inactive”.

Turning to `CC(C)c1ccccc1Cc1cc(C(=O)Nc2ccc(S(=O)(=O)c3ccccc3C(C)(C)C)cc2)c(O)c(O)c1O`, the growth inhibition call is “inactive”.

With `CCCCCCCCC=CCCCCCCCC(=O)[O-].[NH3+]CCO`, the growth inhibition call was “inactive”.

Turning to `O=C(C[C@@H]1CC[C@@H]2[C@H](COC[C@@H](O)CN2C(=O)Nc2ccc(Cl)c(Cl)c2)O1)NCc1ccc(Cl)c(Cl)c1`, the growth inhibition call was “inactive”.

Regarding `CCCC[C@@H](C)/C=C(C)/C=C(\C)C(=O)NC1=C[C@@](O)(/C=C/C=C/C=C/C(=O)NC2C(=O)CCC2=O)[C@@H]2O[C@@H]2C1=O`, the growth inhibition call is “active”.

With `O=C1OC2(c3ccccc31)c1cc(I)c(O)c(I)c1Oc1c2cc(I)c(O)c1I`, the growth inhibition call is “active”.

With `C[C@@H]1CCCCO[C@H](CN(C)C(=O)NC2CCCCC2)[C@H](C)CN([C@@H](C)CO)C(=O)c2cc(NC(=O)Nc3ccc4c(c3)OCO4)ccc2O1`, the growth inhibition call is “inactive”.

Consider `CN(C)CCOC(=O)COc1ccc(Cl)cc1.Cl`, for which the growth inhibition call is “inactive”.

`COc1ccc2c3c([nH]c2c1)[C@@H](CO)N(C[C@]13CCN(CC1)CC1CCCCC1)C(=O)Nc1cccc(c1)F`: the growth inhibition call was “active”.

For `C[C@H](O)C#Cc1cnc2c(c1)C(=O)N([C@@H](C)CO)C[C@H](C)[C@@H](CN(C)C(=O)Nc1ccc(C(F)(F)F)cc1)O2`, the growth inhibition call is “inactive”.

In the case of `COc1ccc(CNC(=O)C[C@@H]2C[C@H]3c4cc(NC(=O)NC5CCCC5)ccc4O[C@H]3[C@@H](CO)O2)cc1`, the growth inhibition call is “inactive”.

For `CCC(=O)NC[C@H](Cc1ccc(OCCc2nc(-c3ccccc3)oc2C)cc1)N/C(C)=C\C(=O)c1ccc(C(F)(F)F)cc1`, the growth inhibition call is “inactive”.

In the case of `CC(C)[Si](C#CCCc1ccccc1)(O[C@H](c1ccccc1)c1cn(Cc2ccccc2)nn1)C(C)C`, the growth inhibition call is “inactive”.

As for `C[C@H]1COc2c(C3(N)CC3)c(F)cc3c(=O)c(C(=O)O)cn1c23`, the growth inhibition call is “active”.

`C[C@@H]1CN([C@H](C)CO)C(=O)c2cccc(NS(=O)(=O)c3cn(C)cn3)c2O[C@H]1CN(C)C(=O)NC1CCCCC1`: the growth inhibition call was “inactive”.

As for `C[C@H]1CN([C@@H](C)CO)C(=O)Cc2cc(NS(=O)(=O)c3cn(C)cn3)ccc2O[C@H]1CN(C)S(=O)(=O)c1cn(C)cn1`, the growth inhibition call is “inactive”.

As to `Cc1noc(C)c1S(=O)(=O)N(C)C[C@H]1Oc2ccc(NS(=O)(=O)c3ccccc3)cc2CC(=O)N([C@H](C)CO)C[C@@H]1C`, the growth inhibition call is “inactive”.

Turning to `CON=C(C(=O)NC1C(=O)N2C(C(=O)O)=C(C[N+]3(C)CCCC3)CSC12)c1csc(N)n1.[Cl-]` (stereo not given), the growth inhibition call is “active”.

As to `C[C@@H]1CN([C@@H](C)CO)C(=O)c2cc(/C=C/c3ccccc3)cnc2O[C@@H]1CN(C)C(=O)C1CCOCC1`, the growth inhibition call was “inactive”.

Consider `C[C@@H]1CCCCO[C@H](CN(C)S(=O)(=O)c2cccs2)[C@@H](C)CN([C@@H](C)CO)C(=O)c2cc(NC(=O)CCC(F)(F)F)ccc2O1`, for which the growth inhibition call was “inactive”.

With `COCCC(=O)N1CCC2(CC1)COC2`, the growth inhibition call was “inactive”.

For `C[C@H](CO)N1C[C@H](C)[C@H](CN(C)C(=O)CN(C)C)Oc2cc(C#Cc3ccc(F)cc3)ccc2S1(=O)=O`, the growth inhibition call was “inactive”.

For `O=C(O)c1cc(F)c2nc(N3[C@@H]4CC[C@H]3C[C@@H](OCc3c(-c5ccccc5OC(F)(F)F)noc3C3CC3)C4)sc2c1`, the growth inhibition call is “active”.

For `C[C@H](CO)N1C[C@H](C)[C@@H](CN(C)C(=O)NC2CCCCC2)Oc2ccc(NC(=O)Nc3cccc4ccccc34)cc2C1=O`, the growth inhibition call is “inactive”.

As for `Cc1ccc(S(=O)(=O)Nc2ccc3c(c2)C(=O)N([C@H](C)CO)C[C@H](C)[C@H](CN(C)C(=O)Nc2c(C)noc2C)OCCCC[C@H](C)O3)cc1`, the growth inhibition call was “inactive”.

Take `CC[C@@H](C)NCCCCOc1ccc(Cl)cc1C(C)(C)C`: the growth inhibition call is “active”.

For `Cc1noc(C)c1NC(=O)N(C)C[C@H]1OCCCC[C@@H](C)Oc2ccc(NC(=O)CCC(F)(F)F)cc2C(=O)N([C@@H](C)CO)C[C@@H]1C`, the growth inhibition call was “inactive”.

As for `CC1OC(OC2C(Oc3cc(O)c4c(c3)OC(c3ccc(O)cc3)CC4=O)OC(CO)C(O)C2O)C(O)C(O)C1O` (stereo not given), the growth inhibition call is “inactive”.

Take `C[C@@H]1CN([C@H](C)CO)C(=O)c2cccc(NC(=O)c3nc4ccccc4s3)c2O[C@@H]1CN(C)Cc1ccc(Cl)c(Cl)c1`: the growth inhibition call is “inactive”.

For `CN1C=C(C(=O)OCCS(C)(=O)=O)C(C(=O)OCCS(C)(=O)=O)=CC(CCCO)=C[C@@H]1C1CC1`, the growth inhibition call is “inactive”.

Consider `C[C@@H]1CN([C@H](C)CO)C(=O)c2cc(-c3ccncc3)cnc2O[C@H]1CN(C)C(=O)Nc1ccc2c(c1)OCO2`, for which the growth inhibition call was “inactive”.

For the compound `Cc1cc(-c2nnc(N)o2)nn1C`, the growth inhibition call is “inactive”.

As to `C[C@@H]1CN([C@H](C)CO)C(=O)c2cc(NC(=O)Nc3cccc4ccccc34)ccc2O[C@@H]1CN(C)Cc1ccccc1`, the growth inhibition call is “inactive”.

`C[C@H](CO)N1C[C@H](C)[C@H](CN(C)S(=O)(=O)c2ccc(Cl)cc2)Oc2c(NC(=O)Nc3cccc4ccccc34)cccc2C1=O`: the growth inhibition call was “inactive”.

For `Cc1c2c(nn1C)CSCc1cc(n(C)n1)CSc1cc(c3ccccc3c1)OCCCc1c(C(=O)O)n(C)c3c-2c(Cl)ccc13`, the growth inhibition call is “active”.

For the compound `C[C@H](CO)N1C[C@H](C)[C@H](CN(C)C(=O)Nc2ccc3c(c2)OCO3)Oc2ncc(-c3cncnc3)cc2C1=O`, the growth inhibition call was “inactive”.

As for `C[C@@H]1CCCCO[C@H](CN(C)CC2CCCCC2)[C@H](C)CN([C@@H](C)CO)C(=O)c2cc(NC(=O)Nc3ccc(C(F)(F)F)cc3)ccc2O1`, the growth inhibition call is “inactive”.

On to `CS(=O)(=O)c1ccc(C(O)C(CO)NC(=O)C(Cl)Cl)cc1` (stereo not given), for which the growth inhibition call is “inactive”.

`CC(C)(C)Cc1ccc(OCCCC(=O)O)c(CC(C)(C)C)c1`: the growth inhibition call was “active”.

On to `COc1ccc2c3c([nH]c2c1)[C@H](CO)N(C[C@]13CN(CC2CCCCC2)C1)C(=O)Nc1cccc(c1)F`, for which the growth inhibition call is “active”.

In the case of `C[C@H](CO)N1C[C@H](C)[C@H](CN(C)Cc2ccc(C(=O)Nc3ccccc3N)cc2)Oc2ccc(NC(=O)Nc3ccc(C(F)(F)F)cc3)cc2CC1=O`, the growth inhibition call is “inactive”.

Take `C[C@@H]1CN([C@@H](C)CO)C(=O)c2cc(NS(=O)(=O)c3cn(C)cn3)ccc2O[C@@H](C)CCCCO[C@@H]1CN(C)Cc1ccc(C(F)(F)F)cc1`: the growth inhibition call is “inactive”.

Take `CO[C@@H]1CN(C)C(=O)c2ccc(NC(=O)Nc3ccc(F)cc3)cc2OC[C@@H](C)N(C(=O)c2ccc(F)cc2)C[C@H]1C`: the growth inhibition call is “inactive”.

As to `CCCCCCc1ccc(O)cc1O.Nc1c2ccccc2nc2ccccc12`, the growth inhibition call was “inactive”.

`COCC#Cc1ccc2c(c1)O[C@H](CN(C)S(=O)(=O)c1ccc(C)cc1)[C@H](C)CN([C@@H](C)CO)S2(=O)=O`: the growth inhibition call was “inactive”.

Regarding `Cc1ccc(S(=O)(=O)Nc2cccc3c2O[C@H](CN(C)C(=O)Nc2cccc4ccccc24)[C@@H](C)CN([C@@H](C)CO)C3=O)cc1`, the growth inhibition call is “inactive”.

For `C[C@H](CO)N1C[C@H](C)[C@@H](CN(C)C(=O)Nc2ccccc2)Oc2c(NC(=O)C3CCOCC3)cccc2C1=O`, the growth inhibition call was “inactive”.

With `CN1CC2(COC2)OCCS1(=O)=O`, the growth inhibition call is “inactive”.

With `CCOC(=O)c1c(C)cc(O)c(C=O)c1O`, the growth inhibition call was “active”.

As for `O=C1O[C@@H](c2ccccc2)[C@@H](c2ccccc2)N2[C@@H](c3ccc(O)cc3)[C@]3(C(=O)Nc4ccc(C#CC5=CCCCC5)cc43)[C@@H](C(=O)O)[C@H]12`, the growth inhibition call is “active”.

In the case of `C[C@H]1CN([C@@H](C)CO)C(=O)c2c(c3ccccc3n2C)-c2ccccc2CO[C@H]1CN(C)Cc1ccc(C(=O)O)cc1`, the growth inhibition call is “inactive”.

Regarding `Cc1noc(C)c1CO`, the growth inhibition call is “inactive”.

In the case of `COCC(=O)Nc1ccc2c(c1)C(=O)N(C)[C@@H]1CC[C@@H](CC(=O)N3CCc4ccccc4C3)O[C@H]1CO2`, the growth inhibition call was “inactive”.

In the case of `COc1cc(C(C)=O)ccc1O`, the growth inhibition call is “inactive”.

On to `C[C@H](CO)N1C[C@H](C)[C@@H](CN(C)C(=O)NC2CCCC2)Oc2cc(Br)ccc2S1(=O)=O`, for which the growth inhibition call was “inactive”.
